Laboratory results: PubChem BioAssay (Tox21)
Results filed as inconclusive are left out. A call without a number means that no potency is given here. Values without a mark were called inactive. Activity calls are given as the source filed them. The call rests on the fitted dose curve; in most records, active means well fitted activation curve with a large enough effect in the repeat runs; inconclusive means weak or mixed curves; inactive means flat fitted curve, though single readings scatter.

Test: A CellTox Green Cytotoxicity Assay to monitor cytotoxicity in HepG2 cells - 16 hour (AID 1224876); further: nearly all actives have a fitted effect of over 45% in size
Details: CellTox Green fluorescence; series mostly up to 76.8 µM
From the text: National Center for Advancing Translational Sciences [NCATS]
NIH Chemical Genomics Center [NCGC]
U.S. Environmental Protection Agency [EPA]
National Institutes of Environmental Health Sciences [NIEHS]
National Toxicology Program [NTP]
Cell-based models are critical for drug discovery. Determining the natural cytotoxic effects resulting from test compounds is an essential research activity. A CellTox Green Cytotoxicity Assay to monitor cytotoxicity in real time of continues cell culture during 40 hours of the compound treatment was used to screen Tox21 10K library compounds in HepG2 cells. CellTox Green Cytotoxicity Assay is a nonlytic, homogeneous, biofluorescent method to measure cytotoxicity in cell culture after experimental manipulation. The assay system uses a proprietary asymmetric cyanine dye that is excluded from viable cells but preferentially stains the dead cell's DNA. […] Viable cells produce no appreciable increases in fluorescence. Therefore, the fluorescence signal produced by the binding interaction with dead cell DNA is proportional to cytotoxicity.
The mixture of HepG2 cell suspension and reagents were dispensed at 600cells/6 ul/well in 1536-well tissue culture treated black solid bottom plates using a Multidrop dispenser. After the assay plates were incubated at a 37 C/5% CO2 incubator for 5 hours, 23 nL of compounds dissolved in DMSO, positive and negative controls was transferred to the assay plate by a pintool work station. The plates were incubated at 37 C for 40 hours. The fluorescence intensity were measured at 0h, 8h, 16h, 24h, 32h and 40h time points using ViewLux plate reader during compound treatment.
Potency means the concentration at half of the fitted maximal effect.

Row | Structure (SMILES) | Potency | cytotoxicity increase
1 | c1cnc2c(n1)CCCC2 | 38.9 µM (active) | –
2 | CC1(C)C2=CCCC(C)(C)[C@]23CC[C@H]1C3 | inactive | –
3 | O=C(O)c1ccc(CO)o1 | inactive | –
4 | CCOC(=N)CC(=O)OCC | inactive | –
5 | CCOC(=O)C(C)Oc1ccc(Oc2nc3ccc(Cl)cc3o2)cc1 (stereo not given) | inactive | –
6 | CCCCCCCCSCCO | inactive | –
7 | CCCCC(CC)C(=O)OCCOCCOCCOCCOC(=O)C(CC)CCCC (stereo not given) | inactive | –
8 | O=C1NCCN1 | inactive | –
9 | Cc1nc2ccccn2c(=O)c1CCN1CCC(C(=O)c2ccc(F)cc2)CC1 | inactive | –
10 | CCCCCCCC/C=C\CCCCCCCC(=O)OC(CO)CO | inactive | –
11 | CCOC(=O)c1ccccc1OC | inactive | –
12 | CN(C)C(=O)Nc1ccc(Oc2ccc(Cl)cc2)cc1 | inactive | –
13 | C=CC(=C)CCCC(C)(C)OC(C)=O | inactive | –
14 | CCC(Cc1ccccc1)(C(=O)c1ccc(N2CCOCC2)cc1)N(C)C (stereo not given) | inactive | –
15 | CCCOC(=O)c1ccc(N)cc1 | inactive | –
16 | CCCCCCCCCCCCCCC[C@H](O)[C@@H](N)CO | 23.9 µM (active) | –
17 | Cc1cc(O)c2c(O)c3c(O)cccc3cc2c1 | inactive | –
18 | C[Si](NC1CCCCC1)(NC1CCCCC1)NC1CCCCC1 | inactive | –
19 | O=C(CS)OCCOC(=O)CS | inactive | –
20 | COC(=O)c1cc(S(N)(=O)=O)ccc1OC | inactive | –

Row | Structure (SMILES) | Potency | cytotoxicity increase
21 | CCCCC(CC)CNCC(CC)CCCC (stereo not given) | inactive | –
22 | CC(=O)Oc1ccc(C(=C2CCCCC2)c2ccc(OC(C)=O)cc2)cc1 | inactive | –
23 | CC(C)CCCC(=O)O | inactive | –
24 | CC(C)(O)c1ccccc1CC[C@@H](SCC1(CC(=O)O)CC1)c1cccc(/C=C/c2ccc3ccc(Cl)cc3n2)c1 | inactive | –
25 | O=C(C(=O)c1ccccc1)c1ccccc1 | inactive | –
26 | CC(=O)Nc1ccc(N)cc1 | inactive | –
27 | Cc1cc(S(=O)(=O)O)ccc1N=Nc1c(O)ccc2ccccc12 | inactive | –
28 | O=C(O)c1snc(Cl)c1Cl | inactive | –
29 | CC1=C(C=O)C(C)(C)CCC1 | inactive | –
30 | CCOC(=O)N1CCC(n2c(=O)[nH]c3cc(Cl)ccc32)CC1 | inactive | –
31 | CC(C)=CC=O | inactive | –
32 | [O]=[Bi] | – | -7.67% [at 6.97 µM]
33 | CCCCN(CCCC)C(=S)SSC(=S)N(CCCC)CCCC | inactive | –
34 | CCC(C(=O)OCCN(CC)CC)c1ccccc1 (stereo not given) | inactive | –
35 | Nc1ccc(S(=O)(=O)O)cc1 | inactive | –
36 | CCCCC(=O)O[C@]1(C(=O)CO)CC[C@H]2[C@@H]3CCC4=CC(=O)CC[C@]4(C)[C@H]3[C@@H](O)C[C@@]21C | inactive | –
37 | CC1C2CC(CC2C2CCCC(O)C2)C1(C)C (stereo not given) | 38.9 µM (active) | –
38 | CCCCC(CC)COC(=O)COc1ccc(Cl)cc1C (stereo not given) | inactive | –
39 | C=CCOC(=O)/C=C\C(=O)OCC=C | inactive | –
40 | CCCCCCCCCCOS(=O)(=O)O | inactive | –
